# Assay results published in PubChem BioAssay AID651899 (Broad Institute, 2012).
# Entries with a potency or affinity are not part of this list. Values without a mark were called inactive. The source made the active and inactive calls. The rule behind the calls is not given here.
# Assay: HEK293 cell viability loss – plate reader, cherry-pick, cytotoxicity control, dose response (AID 651899);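 note: cells exposed to compound for 48 hours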
SMILES,outcome,"activity change, negative = cytotoxicity"
COc1cc(C(=O)N2Cc3cc4ccccc4nc3C2C)cc(OC)c1OC (stereo unspecified),inactive,
CCOC(=O)c1c(N)sc(C(N)=O)c1C,inactive,
O=C(Nc1ccc(F)c(Cl)c1)C1CCCN(c2cnccn2)C1 (stereo unspecified),inactive,
COc1ccc(Nc2c(-c3ccc(OC)cc3)nc3cnccn23)cc1,inactive,
CCOc1ccc(CCNC(=O)c2cnc(C)cn2)cc1OCC,inactive,
O=C(Nc1ncc2c(n1)CC(c1ccco1)CC2=O)c1ccccc1 (stereo unspecified),inactive,
COc1ccc(Cc2c(-c3ccc(OC)c(OC)c3)nc3c(C)cc(Br)cn23)c(C)c1,inactive,
CCOC(=O)c1c(C)[n+](-c2ccc(C)cc2)c(CC)c2cc(OC)c(OC)cc12,inactive,
CCC(=O)N1CC[C@@H]2[C@H]1c1cc(-c3cccc(F)c3)ccc1N(C)[C@@H]2CO,inactive,
C=CCn1c(COc2ccccc2F)nnc1SCCN1C(=O)c2ccccc2C1=O,inactive,
O=C(c1ccncc1)N1CC[C@@H]2[C@@H](CO)Nc3ccc(Br)cc3[C@@H]21,inactive,
COC(=O)C[C@@H]1CC[C@@H]2[C@H](COC[C@@H](O)CN2C(=O)Nc2cccc(F)c2)O1,inactive,
CN1c2ccc(-c3cccc(F)c3)cc2[C@H]2[C@H](CCN2C(=O)C2CC2)[C@H]1CO,inactive,
CCOC(=O)C1CCN(C(=O)Nc2ccc3snnc3c2)CC1,inactive,
CC1(C(=O)NCc2ccc(F)c(F)c2)Cc2c(-c3cccc(C(N)=O)c3)ccnc2O1 (stereo unspecified),inactive,
O=C(Nc1ncc2c(n1)CC(c1ccco1)CC2=O)c1ccco1 (stereo unspecified),,20% [at 6 µM]
COC(=O)C1=C(C)Nc2sc(C(N)=O)c(N)c2C1c1ccncc1 (stereo unspecified),inactive,
COc1ccccc1-c1cc(C(F)(F)F)nc(S(=O)(=O)CCCC(=O)O)n1,inactive,

SMILES,outcome,"activity change, negative = cytotoxicity"
CCC(=O)N1CC[C@@H]2[C@H]1c1cc(-c3cccc(F)c3)ccc1N(C)[C@H]2CO,inactive,
COc1ccc(NC2CCCN(C(=O)c3ccc(C(C)=O)s3)C2)cc1 (stereo unspecified),inactive,
CCc1nn(CC(=O)N2CCN(Cc3ccc4c(c3)OCO4)CC2)c(=O)c2cc3occc3n12,inactive,
COC(=O)c1c(C(=O)OC)c(-c2cccc(F)c2)n2c1CS(=O)C2 (stereo unspecified),inactive,
Cc1ccc(/C=C(\CCC(=O)O)c2nc3ccccc3s2)cc1[N+](=O)[O-],inactive,
O=C(C[C@@H]1C[C@@H]2c3cc(NC(=O)c4cccnc4)ccc3O[C@@H]2[C@@H](CO)O1)NCc1cccnc1,inactive,
O=C(Nc1ccc2snnc2c1)N1CCOCC1,inactive,
COc1ccc(NC(=O)c2ccc(S(=O)(=O)N(C)C)cc2)cc1OC,inactive,
O=C(Nc1cccnc1)C1CCN(S(=O)(=O)c2ccc(Cl)cc2)CC1,inactive,
C=C(C)n1c(=O)n(Cc2ccccc2C)c2ccccc21,inactive,
C/C=C(/C)C(=O)OC(C)(C)[C@@H]1Cc2c(ccc3ccc(=O)oc23)O1,inactive,
Cc1cccc(-c2nnc(SCC#N)n2-c2ccccc2)c1,inactive,
O=C(Nc1ccc2c(c1)[C@H]1C[C@@H](CC(=O)N3CCc4ccccc4C3)O[C@@H](CO)[C@H]1O2)c1cccnc1,inactive,
CNC(=O)C[C@H]1CC[C@@H]2[C@H](COC[C@@H](O)CN2C(=O)Nc2ccc(Cl)c(Cl)c2)O1,inactive,
COc1cc(C(=O)Nc2cccnc2)cc(OC)c1OC,inactive,
Cc1nc2nc(SCC(=O)NCCCN3CCOCC3)nn2c(C)c1Cc1ccccc1,inactive,
CCNC(=O)[C@H]1[C@H](CO)[C@H]2Cn3c(ccc(-c4ccccc4)c3=O)[C@H]2N1C(=O)Cc1cccnc1,inactive,
Cc1ccc(Cc2c(C)nc3nc(SCC(=O)NCCN4CCOCC4)nn3c2C)cc1,inactive,
